Consider 48 compounds from PMC4336329 (PLoS ONE, 2015).

Each structure is given as a SMILES string. Hit rate of the full screen: of about 310,000 compounds, about 2,200 (0.71%) showed an effect of 50% or more. The effect is printed as a negative number. The full list was thinned out, with strong results kept by preference.

The target of this assay is human ether-à-go-go-related gene (hERG) potassium channel (human, UniProt Q12809). The assay is described as follows: primary screen, population patch clamp on CHO cells stably expressing hERG; higher = less effect of the substance.
human ether-à-go-go-related gene (hERG) potassium channel, sequence (Q12809 whole entry, looked up): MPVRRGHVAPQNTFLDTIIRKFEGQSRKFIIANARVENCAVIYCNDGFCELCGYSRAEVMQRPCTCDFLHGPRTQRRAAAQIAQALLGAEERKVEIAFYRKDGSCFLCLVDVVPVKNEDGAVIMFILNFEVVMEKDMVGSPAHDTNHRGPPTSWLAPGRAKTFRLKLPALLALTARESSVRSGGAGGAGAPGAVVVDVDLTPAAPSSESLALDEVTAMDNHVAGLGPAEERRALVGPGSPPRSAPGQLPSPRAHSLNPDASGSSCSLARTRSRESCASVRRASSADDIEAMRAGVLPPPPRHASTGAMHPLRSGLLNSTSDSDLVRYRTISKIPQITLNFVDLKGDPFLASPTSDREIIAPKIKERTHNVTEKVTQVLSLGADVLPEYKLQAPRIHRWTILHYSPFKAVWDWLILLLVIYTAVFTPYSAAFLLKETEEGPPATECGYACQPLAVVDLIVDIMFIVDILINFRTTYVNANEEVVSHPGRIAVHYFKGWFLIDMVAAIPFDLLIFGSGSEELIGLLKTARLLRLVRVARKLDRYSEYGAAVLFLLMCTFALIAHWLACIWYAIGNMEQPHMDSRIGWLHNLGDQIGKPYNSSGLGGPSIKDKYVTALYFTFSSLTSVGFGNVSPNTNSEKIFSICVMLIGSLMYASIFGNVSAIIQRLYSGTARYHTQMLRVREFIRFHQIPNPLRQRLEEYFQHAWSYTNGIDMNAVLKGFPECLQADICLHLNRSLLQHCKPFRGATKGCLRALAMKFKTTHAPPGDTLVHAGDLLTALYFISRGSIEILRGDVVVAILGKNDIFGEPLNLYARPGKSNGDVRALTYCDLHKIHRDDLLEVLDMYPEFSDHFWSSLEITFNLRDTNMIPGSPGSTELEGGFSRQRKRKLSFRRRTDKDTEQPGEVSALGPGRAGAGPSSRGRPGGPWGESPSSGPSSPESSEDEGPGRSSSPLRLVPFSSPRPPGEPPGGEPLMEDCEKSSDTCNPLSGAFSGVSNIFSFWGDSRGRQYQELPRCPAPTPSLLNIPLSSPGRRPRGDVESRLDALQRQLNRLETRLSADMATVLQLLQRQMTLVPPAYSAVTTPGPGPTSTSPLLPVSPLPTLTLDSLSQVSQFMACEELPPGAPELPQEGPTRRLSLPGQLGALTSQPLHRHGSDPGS
Regarding `CCOCCCn1c(SC(C(=O)Nc2cc(C)ccc2C)c2ccccc2)nnc1-c1ccc(Cl)cc1` (stereo not drawn), the “hERG current change (%, negative = inhibition) at 1uM” value is given as 13.5%. Under `COc1ccc(CCNC(=O)c2cccc([N+](=O)[O-])c2)cc1OC` stands 3.3%; under `CCOC(=O)c1cc2c(=O)n3cccc(C)c3nc2n(Cc2ccco2)c1=NC(=O)c1ccccc1`, 0.671%; under `Cc1cc(C)n2nc(SCc3ccc(C#N)cc3)nc2n1`, 6.64%. Under `O=C(CCCN1CCC(C(=O)c2ccc(F)cc2)CC1)c1ccc(F)cc1` stands -86.2%; under `OCC1(Cc2ccccc2)CCCN(C2CCCC2)C1` (stereo not drawn), -3.43%; under `COc1cc(C(C)=O)ccc1OCC(O)CNCC1(N2CCCCC2)CCCCC1.O=C(O)C(=O)O` (stereo not drawn), 2.35%.

In the case of `COc1ccc(N2CCN(CC(O)COc3cc(C)cc(C)c3)CC2)cc1.Cl` (stereo not drawn), the “hERG current change (%, negative = inhibition) at 1uM” value is -17.5%.

With `C=CCN(CC=C)C(=O)C(=O)c1ccn(-c2c(C)csc2C(=O)OC)c1`, the “hERG current change (%, negative = inhibition) at 1uM” value is recorded as -59.3%. Take `COc1ccc(F)cc1C(=O)C1CCCN(C(=O)C2=C(C)OCCO2)C1` (stereo not drawn): the “hERG current change (%, negative = inhibition) at 1uM” value was determined as 14.5%. Under `Nc1cc(=O)[nH]c(SCC(=O)Nc2ccc(Cl)c(Cl)c2)n1` stands 1.55%; under `COc1ccc(Nc2nnc(SCC(=O)N3CCCC3)s2)cc1`, 7.15%. Under `NC(=O)C1CCN(CC(=O)Nc2cc(S(=O)(=O)N3CCOCC3)ccc2N2CCCC2)CC1` stands -1.18%; under `COCCCn1c(C(=O)NCCN2CCOCC2)cc2c(=O)n3cccc(C)c3nc21`, 6.14%. Under `Cc1ccc2c(c1)C1CN(C)CCC1N2C(=O)c1ccccc1NS(=O)(=O)c1ccc(F)cc1` (stereo not drawn) stands 11.8%.

`O=[N+]([O-])c1ccc(N(CC(O)CN2CCCCC2)S(=O)(=O)c2ccccc2)cc1` (stereo not drawn): the “hERG current change (%, negative = inhibition) at 1uM” value is listed as -79.5%.

On to `NC1=NC[C@@H](Cc2ccc(O)cc2)N1CCC12CC3CC(CC(C3)C1)C2`, for which the “hERG current change (%, negative = inhibition) at 1uM” value is reported as 10.4%.

As for `CCN1/C(=C(\O)c2ccccc2)C(=O)c2ccccc2S1(=O)=O`, the “hERG current change (%, negative = inhibition) at 1uM” value is 13.6%. Under `Cc1c(Cl)cccc1-c1ccc(C(=O)N2CCN(c3ccc([N+](=O)[O-])cc3)CC2)o1` stands -1.98%. Under `Cc1ccc(-n2c(SCC(=O)N/N=C/c3ccc(C)s3)nnc2-c2ccccc2)cc1` stands 7.01%. Under `CCc1nn(CC(=O)NCCCN2CCOCC2)c(=O)c2cc3sccc3n12` stands 15.6%; under `O=[N+]([O-])c1cccc2c(N3CCCC3)ccnc12`, -84.4%.

Turning to `CC(C)CSc1nc2ccccc2[nH]1`, the “hERG current change (%, negative = inhibition) at 1uM” value was 13%.

For the compound `CCN(CC)S(=O)(=O)c1ccc(S(=O)(=O)N2CCN(CCC#N)CC2)cc1`, the “hERG current change (%, negative = inhibition) at 1uM” value stood at 8.96%.

`COc1ccc(OC)c(NC(=O)NC2CCCCCCC2)c1`: the “hERG current change (%, negative = inhibition) at 1uM” value is listed as 9.24%.

With `Cc1cc(C)cc(NC(=O)c2ccccc2NC(=O)CCC(=O)O)c1`, the “hERG current change (%, negative = inhibition) at 1uM” value was 7.41%. For the compound `CC(Oc1ccc(Cl)cc1)c1ccnc(N)n1` (stereo not drawn), the “hERG current change (%, negative = inhibition) at 1uM” value is reported as 15.5%. With `COCCNC(=O)COC(=O)c1cccnc1SC`, the “hERG current change (%, negative = inhibition) at 1uM” value came out at 12.8%. Under `CCCN1CCC(=O)N([C@H](COc2ccccc2)Cc2ccccc2)CC1` stands -52.4%; under `COc1ccc2[nH]cc(C(=O)CN(C)CCc3ccc(OC)c(OC)c3)c2c1`, -60.6%; under `CC(C)CN(CC(C)C)CC(O)COc1ccc([N+](=O)[O-])cc1.Cl` (stereo not drawn), -52.1%. Under `CCOc1ccc(C(=O)N2CCCCCC2)cc1` stands 9.17%; under `O=C(O)C(=O)O.c1ccc(COc2ccc(OCCCN3CCCC3)cc2)cc1`, -39.1%; under `Cl.Nc1ccc(-c2nc3c(ccc4ccccc43)[nH]2)cc1`, 16.3%.

`COc1ccc(S(=O)(=O)N2CCCN(CC(=O)Nc3ccc4c(c3)OCO4)CC2)cc1`: the “hERG current change (%, negative = inhibition) at 1uM” value is -15.1%.

Turning to `COc1ccc(S(=O)(=O)N2N=C(c3ccc(NS(C)(=O)=O)cc3)CC2c2ccco2)cc1` (stereo not drawn), the “hERG current change (%, negative = inhibition) at 1uM” value is -69.6%. With `O=C(CCn1nnc2ccccc2c1=O)N[C@@H](Cc1c[nH]c2ccccc12)C(=O)O`, the “hERG current change (%, negative = inhibition) at 1uM” value was 11.6%. Take `CN(C)C(=O)Oc1ccc(OC(=O)c2ccccc2)cc1`: the “hERG current change (%, negative = inhibition) at 1uM” value is listed as 10.4%.

Regarding `Cn1c(-c2ccc(F)cc2)cnc1NCc1ccc(C#N)cc1`, the “hERG current change (%, negative = inhibition) at 1uM” value is on record as -22.9%. Under `Cl.Fc1ccc(C(OCCN2CCCC2)c2ccc(Br)cc2)cc1` (stereo not drawn) stands -66%; under `COC(=O)c1ccc(CN2CCC(Oc3ccc(C(=O)N4CCCCC4)cc3)CC2)cc1`, -11.3%. On to `Cc1cc(=O)[nH]c2ccc(S(=O)(=O)NC3CCCCC3)cc12`, for which the “hERG current change (%, negative = inhibition) at 1uM” value was 7.42%. Under `CC(C)(C)S(=O)(=O)c1cnc2c(-c3ccsc3)cnn2c1N` stands 15.9%; under `CC(C)(C)OC(=O)N1CCC(C(N)=O)CC1`, 5.04%; under `CCCCCCS(=O)[C@H]1CS(=O)(=O)C[C@@H]1S(=O)CCCCCC` (stereo partly drawn), -25.8%. As for `COc1ccc(C(C)=O)cc1COC(=O)c1cnc(C)cn1`, the “hERG current change (%, negative = inhibition) at 1uM” value is 17.6%. For `COc1cc(NC(=O)c2sc3nc(C)nc(N4CCOCC4)c3c2C)cc(OC)c1OC`, the “hERG current change (%, negative = inhibition) at 1uM” value is reported as 30.1%. Under `C=CCn1c(SCC(=O)Nc2ccc(C(=O)OC(C)C)cc2)nnc1-c1cccs1` stands 9.31%.
